Out of some 5,500 compounds screened, about 2,000 (36%) were called active. Roughly 18% stayed inconclusive and do not appear here. No stated cut-off is given here; in the data, active means normalized growth mostly below about 0.91 (no sharp cut-off); inconclusive means no clear call, values can overlap the other calls; inactive means mostly above about 0.92. This is one part of the list.
Assay: chemical genetic growth profiling, strain panel (AID 1159580);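 further: tested at 20 µM; growth read once vehicle control cultures reached saturation at 30 °C; 1 = growth at the plate median or of vehicle wells; lower values mean less growth of the strain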
Details: S. cerevisiae deletion strains, growth OD

Measured: normalized growth

C[C@@H]1CC2C3CCC4=CC(=O)C=C[C@]4(C)[C@@]3(F)[C@@H](O)C[C@]2(C)[C@H]1C(=O)CO (stereo not given in full)
inactive: locus YAL021C, strain ccr4, active compounds read low 1 | locus YAL026C, strain drs2, active compounds read low 0.998 | locus YAL030W, strain snc1, active compounds read low 0.998 | locus YBL061C, strain skt5, active compounds read low 0.999 | locus YBR009C, strain hhf1, active compounds read low 0.997 | locus YBR023C, strain chs3, active compounds read low 0.995 | locus YBR171W, strain sec66, active compounds read low 0.986 | locus YBR231C, strain swc5, active compounds read low 0.988 | locus YBR279W, strain paf1, active compounds read low 0.997 | locus YCL011C, strain gbp2, active compounds read low 0.993 | locus YCL016C, strain dcc1, active compounds read low 1.01 | locus YCL061C, strain MRC1, active compounds read low 0.994 | locus YCL069W, strain vba3, active compounds read low 1 | locus YCR088W, strain abp1, active compounds read low 0.992 | locus YDL005C, strain med2, active compounds read low 0.997 | locus YDL040C, strain nat1, active compounds read low 0.996 | locus YDR001C, strain nth1, active compounds read low 0.987 | locus YDR069C, strain doa4, active compounds read low 0.999 | locus YDR137W, strain rgp1, active compounds read low 0.979 | locus YDR159W, strain sac3, active compounds read low 0.998 | locus YDR195W, strain ref2 0.965 | locus YDR297W, strain sur2, active compounds read low 0.996 | locus YDR334W, strain swr1, active compounds read low 1 | locus YDR335W, strain msn5, active compounds read low 1 | locus YDR392W, strain spt3, active compounds read low 0.976 | locus YEL003W, strain gim4, active compounds read low 0.999 | locus YEL037C, strain rad23, active compounds read low 1 | locus YEL061C, strain CIN8 (second series), active compounds read low 0.996 | locus YER015W, strain faa2, active compounds read low 0.999 | locus YER016W, strain bim1, active compounds read low 1 | locus YER111C, strain swi4, active compounds read low 0.982 | locus YER155C, strain BEM2 (second series), active compounds read low 0.994 | locus YFR010W, strain ubp6, active compounds read low 0.989 | locus YGL167C, strain pmr1, active compounds read low 0.996 | locus YGL173C, strain kem1, active compounds read low 0.987 | locus YGL227W, strain vid30, active compounds read low 0.989 | locus YGL240W, strain doc1, active compounds read low 1 | locus YGL253W, strain hxk2, active compounds read low 1.01 | locus YHR013C, strain ard1, active compounds read low 1 | locus YHR027C, strain rpn1, active compounds read low 0.995 | locus YHR030C, strain SLT2, active compounds read low 1.06 | locus YHR079C, strain IRE1, active compounds read low 1.05 | locus YHR142W, strain chs7, active compounds read low 1.01 | locus YJL092W, strain hpr5, active compounds read low 0.998 | locus YJL095W, strain BCK1 (second series), active compounds read low 1.01 | locus YJL095W, strain BCK1, active compounds read low 0.98 | locus YJL115W, strain asf1, active compounds read low 0.996 | locus YJL129C, strain trk1, active compounds read low 1.01 | locus YJL154C, strain vps35, active compounds read low 0.995 | locus YJL164C, strain tpk1, active compounds read low 1.01 | locus YJL166W, strain qcr8, active compounds read low 0.998 | locus YJL187C, strain SWE1, active compounds read low 0.993 | locus YJR066W, strain TOR1, active compounds read low 1.01 | locus YKL160W, strain elf1, active compounds read low 1 | locus YKR026C, strain gcn3, active compounds read low 0.982 | locus YKR091W, strain srl3, active compounds read low 0.996 | locus YLL001W, strain dnm1, active compounds read low 0.982 | locus YLL026W, active compounds read low 0.988 | locus YLL041C, strain sdh2, active compounds read low 0.999 | locus YLR027C, strain aat2, active compounds read low 1.01 | locus YLR113W, strain HOG1, active compounds read low 0.929 | locus YLR221C, strain rsa3, active compounds read low 1.01 | locus YLR258W, strain gsy2, active compounds read low 1 | locus YLR262C, strain YPT6 (second series), active compounds read low 0.985 | locus YLR320W, strain mms22, active compounds read low 0.992 | locus YLR342W, strain FKS1, active compounds read low 1 | locus YLR357W, strain rsc2, active compounds read low 0.999 | locus YLR370C, strain arc18, active compounds read low 0.993 | locus YLR384C, strain iki3, active compounds read low 1 | locus YML120C, strain ndi1, active compounds read low 1 | locus YMR058W, strain fet3, active compounds read low 1 | locus YMR125W, strain sto1, active compounds read low 0.983 | locus YMR129W, active compounds read low 0.995 | locus YMR205C, strain PFK2, active compounds read low 0.973 | locus YMR231W, strain pep5, active compounds read low 0.998 | locus YNL071W, strain lat1, active compounds read low 0.999 | locus YNL183C, strain NPR1, active compounds read low 0.992 | locus YNL209W, strain ssb2, active compounds read low 1 | locus YNL248C, strain rpa49, active compounds read low 0.999 | locus YNL322C, strain KRE1 (second series), active compounds read low 1 | locus YNR049C, strain mso1, active compounds read low 0.999 | locus YOR001W, strain rrp6, active compounds read low 1.01 | locus YOR070C, strain gyp1, active compounds read low 0.997 | locus YOR080W, strain dia2, active compounds read low 0.991 | locus YOR083W, strain WHI5, active compounds read low 1.01 | locus YOR106W, strain vam3, active compounds read low 1.02 | locus YOR231W, strain MKK1, active compounds read low 1.05 | locus YOR265W, strain rbl2, active compounds read low 1 | locus YOR270C, strain vph1, active compounds read low 1.01 | locus YOR290C, strain snf2, active compounds read low 1 | locus YPL051W, strain arl3, active compounds read low 0.999 | locus YPL078C, strain atp4, active compounds read low 1.01 | locus YPL106C, strain sse1, active compounds read low 1.01 | locus YPL240C, strain hsp82, active compounds read low 0.982 | locus YPL256C, strain CLN2, active compounds read low 1.04

Source: PubChem BioAssay AID1159580 (chemical genetic matrix, 2015)
